This is a sample that favours compounds with a hit; in the whole collection about 3% have one here.
PPC-1+TRAIL kill – compounds killing PPC-1 cancer cells with TRAIL present (potentiator screen, no TRAIL-free arm); PPC-1 cells + TRAIL, ATPLite viability luminescence; cell killing (% activity), % at 4 µM or 5 µM; hit rate 0.41% among 220,000;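 active = cell killing above 50% in the first pass at 4 µM, then a duplicate retest at 5 µM averaging 50% or more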
C8 TRAIL sens – caspase-8 TRAIL sensitization | inhibition (viability loss, TRAIL sensitization), % at 10 µM | hit rate 1% among 360,000 | NB7+C8 cells + TRAIL, ATPlite viability luminescence;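 active = compounds causing at least 50% loss of cell viability in the single-dose screen, relative to plate controls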
SENP8 block-1 – blocks the human protease SENP8; inhibition, % at 10 µM; hit rate 1.2% among 330,000; Q96LD8; purified SENP8, Z-RLRGG-aminoluciferin cleavage, luminescence; in the data active = inhibition above about 50%
SENP8 block-2 – SENP8 (human) protease inhibition; recombinant SENP8, Nedd8 substrate fluorescence; Q96LD8; inhibition, % at 20 µM; hit rate 0.64% among 360,000; AID 602440; in the data active = inhibition mostly above about 40%, no sharp cut-off; inactive = mostly below about 27%
SENP7 block – SENP7 protease inhibition. Q9BQF6. recombinant SENP7, Z-RLRGG-aminoluciferin luminescence, 40 min. inhibition, % at 5 µM. hit rate 1.5% among 330,000. AID 434973;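 active = inhibition above about 50% at the single test dose, limit read from the data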
SENP6 block – blocks the human protease SENP6. Q9GZR1. Recombinant SENP6 catalytic domain, aminoluciferin luminescence. inhibition, % at 10 µM. hit rate 1.8% among 330,000. AID 2599;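 active = inhibition above about 50% at the single tested dose, limit read from the data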
Target sequence (Q9GZR1 628-1112 limits assumed): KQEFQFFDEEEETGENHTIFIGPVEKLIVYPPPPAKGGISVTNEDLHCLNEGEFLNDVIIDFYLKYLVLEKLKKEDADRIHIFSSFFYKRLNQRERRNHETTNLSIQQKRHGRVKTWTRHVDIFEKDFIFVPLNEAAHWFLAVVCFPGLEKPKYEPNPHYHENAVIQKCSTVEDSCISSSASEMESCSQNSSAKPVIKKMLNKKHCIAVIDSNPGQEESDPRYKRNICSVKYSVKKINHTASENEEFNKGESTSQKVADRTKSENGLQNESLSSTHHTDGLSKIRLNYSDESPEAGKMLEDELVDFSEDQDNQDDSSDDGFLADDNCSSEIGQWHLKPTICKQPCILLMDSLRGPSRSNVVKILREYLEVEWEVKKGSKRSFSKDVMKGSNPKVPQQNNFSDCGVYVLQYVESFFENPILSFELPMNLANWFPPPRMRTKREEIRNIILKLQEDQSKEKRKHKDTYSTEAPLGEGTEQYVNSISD
SENP8 conf – human SENP8 inhibition, confirmed; shares compounds with SENP7 block; Recombinant SENP8, Z-RLRGG-aminoluciferin luminescence, 60 min; inhibition, % at 12.5 µM; hit rate 40% among 6,200; AID 488912;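 active = mean inhibition across replicates above about 50%, limit read from the data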
SENP6 confirm – human SENP6 inhibition, confirmed. shares compounds with SENP7 block. AID 488915. inhibition, % at 12.5 µM. hit rate 58% among 6,200. recombinant SENP6, Z-RLRGG-aminoluciferin luminescence
SENP7 confirm – confirmation of human SENP7 protease inhibitors. shares compounds with SENP7 block. recombinant SENP7, Z-RLRGG-aminoluciferin luminescence, 40 min. inhibition, % at 12.5 µM. hit rate 69% among 6,200
Casp3 SENP sel – selectivity test for SENP inhibitors: human caspase-3 inhibition; inhibition, % at 12.5 µM; AID 488918; hit rate 60% among 6,200; purified caspase-3, Z-DEVD-aminoluciferin luminescence, 60 min; shares compounds with SENP7 block;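 active = mean inhibition above about 50%, limit read from the data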
Luc interf – luminescence interference (SENP counter-screen). shares compounds with SENP7 block. Pre-incubated SENP8/Z-RLRGG-aminoluciferin, luciferase luminescence interference. inhibition, % at 12.5 µM. hit rate 39% among 6,200;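 active = mean inhibition above about 50% when retested at one dose, limit read from the data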
Of the large screens only hits and unclear results are named; the others gave an inactive call (follow-up assays come after a bar, where shown).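 The calls were made as follows, unless noted: active = mean inhibition above about 50% in the one-dose retest (limit read from the data); inactive = the rest.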

CC(=O)Nc1ccc(/C=C2/Sc3ccccc3C2=O)cc1	SENP8 block-1 62.1, SENP7 block 93.6, SENP6 block 66.3 (no result: PPC-1+TRAIL kill) | SENP8 conf inactive | SENP6 confirm inactive | SENP7 confirm inactive | Casp3 SENP sel inactive | Luc interf inactive
O=C(NCCc1nc2ccccc2[nH]1)c1ccc(Br)o1	none (no result: PPC-1+TRAIL kill)
COc1cccc(NC(=O)c2ccc(NC(=O)C(C)(C)C)cc2)c1	SENP7 block 72, SENP6 block 73 | SENP8 conf 71 | SENP6 confirm 66 | SENP7 confirm 86 | Casp3 SENP sel 82 | Luc interf 70
CCOC(=O)c1c(C)[nH]c(N=Nc2cccc(C)c2)c1C	SENP6 block 62.4 | SENP8 conf inactive | SENP6 confirm 62.7 | SENP7 confirm 78.2 | Casp3 SENP sel inactive | Luc interf inactive
COc1cccc(C(=O)Nc2cccc(NC(=O)c3ccccc3Cl)c2)c1	none (no result: PPC-1+TRAIL kill)
Cc1ccccc1OCC(O)COc1ccccc1C	none (no result: PPC-1+TRAIL kill, SENP8 block-1, SENP7 block, SENP6 block)
CSc1ccccc1NC(=S)Nc1cc(C)cc(C)c1	none
Cn1c(SCc2ccccc2Cl)nc2ccccc21	SENP8 block-1 75, SENP7 block 67, SENP6 block 86 | SENP8 conf inactive | SENP6 confirm 77 | SENP7 confirm 95 | Casp3 SENP sel 67 | Luc interf 66
CCOC(=O)c1cccc(C2=CC(=O)C[C@H](c3ccc(OC)cc3)C2)c1	none (no result: PPC-1+TRAIL kill)
Cc1nn(C)c(C)c1/C=N/NC(=O)C(C)(C)Oc1ccc(Cl)cc1	none
CCOC(=O)C1(C)CCCN(C(=O)c2snnc2C)C1 (stereo unspecified)	none (no result: PPC-1+TRAIL kill, SENP8 block-1, SENP7 block, SENP6 block)
COc1ccccc1CNC(=O)c1cccc(NC(=O)c2ccccc2)c1	SENP6 block 93 | SENP8 conf inactive | SENP6 confirm inactive | SENP7 confirm inactive | Casp3 SENP sel inactive | Luc interf inactive
COc1cc(OC)cc(C(=O)Nn2c(C)nc3ccccc3c2=O)c1	none
CC1CC1C(=O)Nc1ccc(S(=O)(=O)N2CCCCC2)cc1 (stereo unspecified)	none (no result: PPC-1+TRAIL kill)
COc1ccc(C(=O)N=c2sc3c(C)ccc(OC)c3n2C)cc1OC	SENP8 block-1 76, SENP7 block 89, SENP6 block 84 | SENP8 conf inactive | SENP6 confirm inactive | SENP7 confirm inactive | Casp3 SENP sel inactive | Luc interf inactive
CCOc1ccc(-c2nnn(CC(=O)Nc3ccccc3OC)n2)cc1OCC	SENP7 block 63 | SENP8 conf inactive | SENP6 confirm inactive | SENP7 confirm inactive | Casp3 SENP sel inactive | Luc interf inactive
CC(Cl)C(=O)N1c2ccccc2CCc2ccccc21 (stereo unspecified)	none (no result: PPC-1+TRAIL kill)
COc1ccc(C(=O)Nc2cccc(C)c2)cc1	SENP8 block-1 78, SENP7 block 90, SENP6 block 92 | SENP8 conf 84 | SENP6 confirm 86 | SENP7 confirm 99 | Casp3 SENP sel 92 | Luc interf 85
COc1ccc(NC(=O)Nc2ccccc2SC)cc1	SENP8 block-1 92.0, SENP7 block 97.6, SENP6 block 95.7 | SENP8 conf 95.1 | SENP6 confirm 95.7 | SENP7 confirm 100.6 | Casp3 SENP sel 95.6 | Luc interf inactive
CC1CCCN(C(=O)CCNC(=O)Cn2cnc3ccccc3c2=O)C1 (stereo unspecified)	none (no result: PPC-1+TRAIL kill)
COc1ccc(O)c(-c2cc(-c3cccc(Br)c3)n[nH]2)c1	SENP6 block 59 | SENP8 conf inactive | SENP6 confirm inactive | SENP7 confirm 69 | Casp3 SENP sel inactive | Luc interf inactive
Cc1ccc(CN2CC(N3CCCCC3)CS2(=O)=O)cc1 (stereo unspecified)	none (no result: PPC-1+TRAIL kill, SENP8 block-1, SENP7 block, SENP6 block)
O=C(NC1=C(Nc2ccc(F)cc2)C(=O)c2ccccc2C1=O)c1ccc(Cl)cc1	SENP8 block-2 93.0, SENP6 block 63.5 | SENP8 conf inactive | SENP6 confirm 60.0 | SENP7 confirm inactive | Casp3 SENP sel inactive | Luc interf inactive

Screens: PubChem BioAssay, Sanford-Burnham Center for Chemical Genomics
